Screening results as filed in PubChem BioAssay.
This is a sample that favours compounds with a hit; in the whole collection about 2.8% have one here.
KKLEB cytotox = CF airway cell cytotoxicity counter-screen | KKLEB CF airway cells viability, ATPlite luminescence, overnight; active compounds read low; cells stimulated with P. aeruginosa culture filtrate | activity change (cytotoxicity), % at 5 µM | actives 0.36% (n = 360,000);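 active means corrected activity change at or below -50% at 5 µM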
Peg3 prom inh-1 = inhibitors of Peg3 promoter; HeLa PEG-Prom luciferase reporter, luminescence, overnight; inhibition, % at 20 µM; actives 1.7% (n = 360,000); AID 588405;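 active means inhibition of at least 50% at 20 µM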
HIF-2a block = inhibitors of HIF-2a; inhibition, % at 18.8 µM; actives 0.72% (n = 360,000); 786-0 RCC cells HIF-2a reporter, luciferase luminescence, overnight;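 active means inhibition of the luminescence signal of 40% or more relative to plate controls, in a single-dose primary screen at 18.75 µM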
TRPM1 prom inh = reduces MITF-dependent TRPM1 promoter luciferase signal | SK-MEL-5 TRPM1 promoter luciferase, 24 h | AID 488899 | inhibition, % at 12.5 µM | actives 0.83% (n = 330,000);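 active means mean inhibition across replicates of 60% or more, whatever share of single replicates reaches that level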
CF NFkB block = cystic fibrosis NF-kB activation inhibition. KKLEB NF-kB-GFP reporter, PAF-induced, GFP fluorescence overnight. inhibition, % at 5 µM. actives 0.86% (n = 360,000);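 active means at least 50% inhibition at 5 µM, scaled per plate between neutral and stimulator controls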;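 further: PAF is a Pseudomonas aeruginosa culture filtrate used as stimulus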
Beta2AR agonist = activates human beta-2 adrenergic receptor causing internalization; actives 0.43% (n = 340,000); response, % (concentration not given with the values); Am2.2-beta2AR cells, FAP receptor internalization, flow cytometry; P07550; AID 504454;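 active means response above a set limit, near 3 SD of response in nonfluorescent compounds, cut at about 42% in these data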
Target sequence (P07550 whole entry, looked up): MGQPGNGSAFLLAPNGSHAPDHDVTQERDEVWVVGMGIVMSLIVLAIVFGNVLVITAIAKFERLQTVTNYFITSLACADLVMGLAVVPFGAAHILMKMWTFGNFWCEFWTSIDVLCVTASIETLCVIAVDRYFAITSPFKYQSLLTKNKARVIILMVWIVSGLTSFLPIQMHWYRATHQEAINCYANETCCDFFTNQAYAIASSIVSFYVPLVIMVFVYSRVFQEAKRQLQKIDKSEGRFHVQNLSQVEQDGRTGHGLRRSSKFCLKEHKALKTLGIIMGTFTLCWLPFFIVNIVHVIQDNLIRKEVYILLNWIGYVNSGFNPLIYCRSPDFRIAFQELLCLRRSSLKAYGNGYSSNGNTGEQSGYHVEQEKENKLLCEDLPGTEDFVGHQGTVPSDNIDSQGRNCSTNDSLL
Peg3 prom inh-2 = confirmation of Peg3 promoter inhibitors | HeLa PEG-Prom luciferase reporter, luminescence, overnight | shares compounds with Peg3 prom inh-1 | inhibition, % at 20 µM | actives 84% (n = 1,300) | AID 602417;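 active means at 20 µM dose, 40% or more inhibition averaged across four replicates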
CF NFkB conf = CF NF-kB inhibition confirmation, single concentration. shares compounds with CF NFkB block. KKLEB CF airway cells, PAF-induced NF-kB-GFP fluorescence, overnight. inhibition, % at 5 µM. actives 64% (n = 1,300). AID 602472; in the data active means inhibition above about 40%;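 further: stimulus PAF is a Pseudomonas aeruginosa filtrate and not platelet activating factor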
Mdm2 MdmX conf = confirmation of inhibitors of human Mdm2/MdmX interaction, set 2; actives 99% (n = 740); shares compounds with HIF-2a block; inhibition, % at 8 µM; AID 504601; SaOS-2 split-luciferase Mdm2/MdmX complementation, luminescence;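 active means mean inhibition of the luminescence signal across two replicates at or above 26 percent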
HIF-2a inh conf = HIF-2a inhibition, single concentration confirmation. inhibition, % at 18.8 µM. 786-0 RCC cells, HIF-2a luciferase reporter luminescence, overnight. actives 56% (n = 1,800). AID 651580. shares compounds with HIF-2a block;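 active means mean inhibition across four replicates of at least 40 percent at the single tested concentration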
HIF-1a cs = inhibits HIF-1a reporter, a counter-screen for HIF-2a inhibitors. shares compounds with HIF-2a block. MiaPaCa-2 HIF-1a luciferase reporter, desferoxamine, overnight. inhibition, % at 18.8 µM. actives 72% (n = 1,800);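 active means mean inhibition of the reporter signal across four replicates at the single tested dose of 50% or more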
Numbers stand for hits; i = inactive; nt = no result shown.

SMILES	KKLEB cytotox	Peg3 prom inh-1	HIF-2a block	TRPM1 prom inh	CF NFkB block	Beta2AR agonist	CF NFkB conf	others
Cc1c(C(=O)Nc2ccc(F)cc2)oc2ccc(S(=O)(=O)N3CCCC3)cc12	i	i	i	i	i	i	nt
Cc1cc(C)cc(NS(=O)(=O)c2ccc(-c3cnc(C4CC4)o3)cc2)c1	i	i	40	i	64	i	82	HIF-2a inh conf=i;HIF-1a cs=60
O=C1CCCC[C@@H](O)[C@H](O)C[C@H](c2ccccc2)O1	nt	nt	i	nt	nt	nt	nt
COCCN(C(=O)COC(=O)Cc1ccc(Cl)cc1)c1c(N)n(Cc2ccccc2)c(=O)[nH]c1=O	i	i	i	nt	i	nt	nt
CC(C)[C@H](NC(=O)OC(C)(C)C)c1nnc(S(=O)(=O)Cc2c(F)cccc2Cl)o1	i	104.5	40.5	99.1	83.2	i	43.1	HIF-2a inh conf=i;HIF-1a cs=i
Fc1cccc2sc(Nc3nnc(-c4ccccc4)o3)nc12	i	i	i	i	i	i	nt
CC1=C(C(=O)N2CCCCCC2)CC(CC(=O)NC(c2ccccc2)c2ccccc2)C(=O)N1Cc1ccccc1 (stereo not drawn)	i	i	i	nt	i	nt	nt
CC(C)C/C=C1\CCc2c([nH]c3ccccc23)C1=O	i	i	i	i	i	i	nt
CCCCn1nnnc1C(c1ccccc1)N1CCN(c2ccc(C(F)(F)F)cn2)CC1 (stereo not drawn)	nt	nt	i	nt	nt	nt	nt
O=C(N/N=C\c1ccc([N+](=O)[O-])o1)c1cncc(Br)c1	i	i	i	i	i	i	nt
COc1cccc(-c2ccc3ncnc(NCc4cccc(C)c4)c3c2)c1	i	i	i	i	69.0	i	62.2
CCOc1ccccc1NC(=O)c1nc(S(=O)(=O)Cc2ccccc2)ncc1Cl	i	99.1	90.3	78.3	79.9	i	94.4	HIF-2a inh conf=98.6;HIF-1a cs=104.1
C=CCNC(=O)/C(C#N)=C/c1ccc(OS(=O)(=O)c2ccc(C)cc2)c(OC)c1	i	i	59.3	i	75.0	i	i	HIF-2a inh conf=45.6;HIF-1a cs=97.0
Cc1ccc(Sc2c(C=O)c3ccccc3n2C)cc1	i	i	i	i	65	i	93	Mdm2 MdmX conf=91
O=C(Cn1cc(/C=C\[N+](=O)[O-])c2ccccc21)Nc1ccccc1	i	91.5	95.8	91.1	53.5	83.8	i	HIF-2a inh conf=i;HIF-1a cs=106.3
CC(C)C(=O)NC(c1ccc(Cl)cc1Cl)c1ccc2cccnc2c1O (stereo not drawn)	i	i	i	i	i	i	nt
CC(C)n1c(SCc2ccccc2F)nc2c1c(=O)n(C)c(=O)n2C	i	i	i	i	56.8	i	58.4
O=C(O)c1ccc2nc(-c3ccccc3)sc2c1	i	87	78	i	i	i	nt	Peg3 prom inh-2=46;HIF-2a inh conf=62;HIF-1a cs=i
COC(=O)[C@@]12C[C@@H](CC(=O)NCCCCc3ccccc3)C(=O)N(Cc3ccc4c(c3)OCO4)C1=CCC(C)(C)C2	nt	nt	i	nt	nt	nt	nt
C[C@H](NC(=O)c1ncn2c1c(=O)[nH]c1ccccc12)c1ccccc1	i	i	i	nt	i	nt	nt
COC(=O)C(=Cc1ccccc1[N+](=O)[O-])C(=O)OC	i	53	77	i	59	i	i	HIF-2a inh conf=72;HIF-1a cs=59
COc1cc(/C=C/C(=O)c2ccc([N+](=O)[O-])o2)ccc1O	i	100.9	96.9	85.2	83.4	i	i	HIF-2a inh conf=78.8;HIF-1a cs=104.6
Fc1ccc(-c2nnc(NC3=NCCCCC3)o2)cc1	i	82	67	62	i	i	nt	Peg3 prom inh-2=57;HIF-2a inh conf=75;HIF-1a cs=66
Nc1ncnc(N2CCc3ccccc32)c1[N+](=O)[O-]	i	i	i	i	83.4	i	98.3	Mdm2 MdmX conf=92.7
CN1OC[C@@H]2CN(Cc3ccc(Cl)cc3)[C@H](c3ccc(N4CCCCC4)cc3)C[C@@H]21	i	i	i	nt	i	nt	nt
SMILES	KKLEB cytotox	Peg3 prom inh-1	HIF-2a block	TRPM1 prom inh	CF NFkB block	Beta2AR agonist	CF NFkB conf	others
O=C1C(Cl)=C(Nc2ccc(O)cc2)C(=O)c2ccccc21	-82	107	94	97	108	73	nt	Peg3 prom inh-2=96;Mdm2 MdmX conf=103
CC(C(=O)N1CCCC1)N(c1ccc(Cl)cc1)S(C)(=O)=O (stereo not drawn)	i	i	i	nt	i	nt	nt
CC1(C)CC(=O)C2=C(C1)N(CCN1CCOCC1)C1=C(C(=O)CC(C)(C)C1)C2c1ccc(Cl)cc1	i	i	i	i	56.6	i	i
CC(=O)c1cccc(NC(=O)c2cnn3ccccc23)c1	i	i	i	nt	i	i	nt
COc1ccccc1Cc1c(-c2ccc(F)cc2)nc2ccc(Cl)cn12	i	i	i	nt	i	nt	nt
COC(=O)C1=C(C)NC(C)=C(C(=O)OC)C1c1ccc2ccccc2n1	i	i	i	i	i	i	nt
Cc1cc(C)c2c(CN3CCN(c4ccccc4F)CC3)cc(=O)oc2c1	i	i	i	nt	i	nt	nt
CN(C)C(CNC(=O)C1CCN(S(=O)(=O)c2ccccc2)CC1)c1ccccc1 (stereo not drawn)	i	i	i	i	71	i	i
COc1ccc(C(=O)NCCCN2CCCC2=O)cc1S(=O)(=O)N1CCOCC1	i	i	i	nt	i	nt	nt
C/C(=C\c1ccccc1)C(=O)Nc1ccc(Cl)cn1	i	i	i	i	i	i	nt
CCS(=O)(=O)c1ncc(Cl)c(C(=O)Nc2ccccc2OC)n1	i	103.6	92.6	i	85.0	i	96.4	HIF-2a inh conf=i;HIF-1a cs=99.3
COc1ccc2c(CC(=O)Nc3ccc4nc(N5CCOCC5)sc4c3)coc2c1	i	i	i	nt	i	nt	nt
CCN(CC)S(=O)(=O)c1cccc(NC(=O)Nc2cccc(C(F)(F)F)c2)c1	i	i	41	i	63	i	i	Mdm2 MdmX conf=95;HIF-2a inh conf=i;HIF-1a cs=102
O=c1c(Cl)c(Cl)cnn1Cc1nnc(-c2ccccc2Br)o1	i	106.4	96.0	94.5	83.8	i	44.5	Mdm2 MdmX conf=101.0;HIF-2a inh conf=73.4;HIF-1a cs=106.3
CCC(=C(c1ccccc1)c1ccc(OCCN(C)C)cc1)c1ccccc1	i	i	i	nt	i	nt	nt
